Source: PubChem BioAssay (Tox21)
Inconclusive results are not listed. A number with no mark means an inactive call. The source made the active and inactive calls. Calls follow the shape of the full dose curve.

Experiment: qHTS assay to identify small molecule agonists or antagonists of the thyroid stimulating hormone receptor (TSHR) signaling pathway - wild type cell line counter screen (AID 1259384)
Conditions: HEK293 wild type, cAMP HTRF counter-screen, stronger effect = higher value; series mostly up to 92.4 µM; cAMP activity change: at the top concentration
Source text: U.S. Tox21 Program National Center for Advancing Translational Sciences [NCATS] NIH Chemical Genomics Center [NCGC] U.S. Environmental Protection Agency [EPA] National Institutes of Environmental Health Sciences [NIEHS] National Toxicology Program [NTP] U.S. Food and Drug Administration [FDA] Tox21 Assay Overview: TSHR is the receptor for thyrotropin (thyroid stimulating hormone or TSH), a member of the glycoprotein hormone family. TSH is released by the anterior pituitary gland and is the main regulator of thyroid gland growth and development. Upon binding circulating thyrotropin, a G-protein signal cascade activates adenylyl cyclase and […] cAMP concentration is increased. cAMP is a key second messenger involved extensively in cellular signal transduction pathways associated with the majority of G-protein coupled receptors (GPCRs). The activation of these GPCRs by neurotransmitters, lipids, nucleotides, peptides and hormones results in the activation or the inhibition of plasma membrane-bound adenylate cyclase through heterotrimeric G-proteins. A cell-based TSHR-Hek293 assay can be used to identify TSHR agonists. To eliminate the false positive compounds identified from screening a cell-based TSHR-Hek293 cell line, cAMP assay in a wild type Hek293 cells was used as a counter screening.
Tox21 Assay Protocol Summary: Hek293 cells (wild type) were dispensed at 800 cells/4 uL/well in 1536-well white plates using a Multidrop dispenser. After the assay plates were incubated at a 37 C/5% CO2 incubator for 18 hrs, 23 nL of compounds dissolved in DMSO, positive controls or DMSO only was transferred to the assay plate by a pin tool, followed by 1 ul medium containing Ro20-1724. After 30 min of incubation at room temperature, 2.5 ul/well of cAMP-d2 and 2.5 ul/well of anti-cAMP-cryptate were added respectively into the assay plates using a Flying Reagent Dispenser. The plates were incubated at room temperature for 1 hr. The fluorescence intensity in the plates was measured using an Envision plate reader. Each test compound was measured at 15 concentrations and in triplicates.
% is scaled to controls: 0 for no effect and ±100 for the full control effect.

Question: Which “cAMP activity change” value does the source give for c1ccc2c(c1)[nH]c1cnccc12 here?
Answer: 2.49%

Question: For O=C(O)C1C2CCC(O2)C1C(=O)O (stereo not given), which outcome is on record?
Answer: inactive

Question: For O=[N+]([O-])c1c2ccccc2cc2ccccc12, which “cAMP activity change” value is on record?
Answer: 2.12%

Question: For Cc1c(Cl)c(=O)oc2cc(OP(=O)(OCCCl)OCCCl)ccc12, which “cAMP activity change” value is on record?
Answer: 5.07% [at 42.5 µM]

Question: For CC(C)CC(C)N (stereo not given), which “cAMP activity change” value is on record?
Answer: -4.05%

Question: Which “cAMP activity change” value does the source give for O=[N+]([O-])c1cc(Cl)ccc1Cl here?
Answer: 0.276%

Question: Which “cAMP activity change” value does the source give for ClCc1ccc(Cl)cc1Cl here?
Answer: -3.7%

Question: For Oc1ccc(C2(c3ccc(O)cc3)CCCCC2)cc1, which “cAMP activity change” value is on record?
Answer: 4.19%

Question: With [Cl][Sb]([Cl])[Cl] as the molecule, how does the “cAMP activity change” value read?
Answer: -0.639%

Question: With Nc1ccccc1C(=O)OC/C=C/c1ccccc1 as the molecule, how does the “cAMP activity change” value read?
Answer: 0.0308%

Question: For Nc1ccc(Cc2ccc(N)c(Cl)c2)cc1Cl, which “cAMP activity change” value is on record?
Answer: -11.2%

Question: For CNC(C)Cc1ccc2c(c1)OCO2 (stereo not given), which “cAMP activity change” value is on record?
Answer: -6.61%

Question: With O=[N+]([O-])c1ccc(Oc2ccc(C(F)(F)F)cc2[N+](=O)[O-])cc1 as the molecule, how does the “cAMP activity change” value read?
Answer: -0.275%

Question: For ClC(Cl)=C(Cl)Cl, which “cAMP activity change” value is on record?
Answer: -0.0313%

Question: With O=S(=O)(c1ccc(Cl)cc1)c1ccc(Cl)cc1 as the molecule, how does the “cAMP activity change” value read?
Answer: -3.85%

Question: With CC(C)(O)c1cnn2c(-c3ccc(F)c(-c4c(F)cccc4C#N)c3)cnc2n1 as the molecule, how does the “cAMP activity change” value read?
Answer: 0.72%

Question: With CCCCCCCCCCCCCCCCCCn1cc[n+](C)c1 as the molecule, how does the “cAMP activity change” value read?
Answer: -1.5%

Question: With Cc1cccc(OP(=O)(Oc2cccc(C)c2)Oc2cccc(C)c2)c1 as the molecule, how does the “cAMP activity change” value read?
Answer: 2.56%

Question: With CC(C)OC(=S)S as the molecule, how does the “cAMP activity change” value read?
Answer: 2.4%

Question: Which “cAMP activity change” value does the source give for Cc1ccc(CCl)cc1 here?
Answer: 3.96%

Question: Which “cAMP activity change” value does the source give for O=C(CCl)C(Cl)Cl here?
Answer: 5.02%

Question: Which “cAMP activity change” value does the source give for O=[N+]([O-])c1cc([N+](=O)[O-])c2ccccc2c1 here?
Answer: -2.78%

Question: For CC(C)CC(C)(c1ccc(O)cc1)c1ccc(O)cc1, which outcome is on record?
Answer: inactive

Question: Which “cAMP activity change” value does the source give for ClC1=C(Cl)[C@]2(Cl)[C@H]3[C@H]([C@H]4C=C[C@H]3C4)[C@@]1(Cl)C2(Cl)Cl here?
Answer: -4.17%

Question: Which “cAMP activity change” value does the source give for CCc1ccccc1C here?
Answer: -0.101%

Question: With c1ccc(Nc2ccc3ccccc3c2)cc1 as the molecule, how does the outcome read?
Answer: inactive

Question: For O=C(Cl)c1ccc(Cl)cc1, which “cAMP activity change” value is on record?
Answer: -0.23%

Question: Which “cAMP activity change” value does the source give for CCN here?
Answer: 2.43%

Question: For CCCN(CC)CC1COC2(CCC(C(C)(C)C)CC2)O1 (stereo not given), which “cAMP activity change” value is on record?
Answer: 2.65%

Question: For CC(C)CCCCCCCOP(=O)(Oc1ccccc1)Oc1ccccc1, which “cAMP activity change” value is on record?
Answer: -1.16%

Question: Which “cAMP activity change” value does the source give for CC(=O)C(Cl)(Cl)Cl here?
Answer: -2.75%

Question: For COCC(=O)N(c1c(C)cccc1C)[C@H](C)C(=O)OC, which “cAMP activity change” value is on record?
Answer: -1.12%

Question: Which outcome does the source give for ClC1=C(Cl)C2(Cl)C3C(Cl)C=CC3C1(Cl)C2(Cl)Cl (stereo not given) here?
Answer: inactive

Question: For COc1ccc([N+](=O)[O-])cc1O, which “cAMP activity change” value is on record?
Answer: -0.0034% [at 42.5 µM]

Question: Which “cAMP activity change” value does the source give for O=C(CCl)Nc1ccccc1 here?
Answer: 0.972%

Question: For ClC1=C(Cl)[C@]2(Cl)[C@@H]3[C@@H]4C[C@@H]([C@H]5O[C@@H]45)[C@@H]3[C@@]1(Cl)C2(Cl)Cl, which “cAMP activity change” value is on record?
Answer: -1.47%

Question: Which “cAMP activity change” value does the source give for C=COCCCl here?
Answer: -0.411%

Question: Which “cAMP activity change” value does the source give for C[C@]12Cc3nonc3C[C@@H]1CC[C@@H]1[C@@H]2CC[C@@]2(C)[C@H]1CC[C@]2(C)O here?
Answer: 0.229% [at 42.5 µM]

Question: With CN(C)c1ccc(N=Nc2ccccc2)cc1 as the molecule, how does the “cAMP activity change” value read?
Answer: -0.281%

Question: With CCCCCCCCc1ccc(O)cc1 as the molecule, how does the “cAMP activity change” value read?
Answer: 2.8%
